Data on 74 compounds can be found in PubChem BioAssay AID624300 (Southern Research Specialized Biocontainment Screening …, 2012).

Screen size: about 2,400 compounds; about 360 (15%) were called active. A selection follows. Entries with a potency or affinity are not part of this list. Values without a mark were called inactive.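 The calls were made as follows: active = viability falls under 70% at one or more tested concentrations, taken as toxicity; inactive = viability stays over 70% at every dose.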

The assay in a line: viability loss in HeLa cells – cytotoxicity control for MgcRacGAP inhibitor project, dose response (AID 624300).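 Also: 100% = median of untreated control wells on the same plate.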 The note with it: CellTiter-Glo luminescence, 24 h; series mostly up to 100 µM; viability: at the top concentration.
Consider `Cc1ncc(CO)c(/C=N/Nc2ccc(C(F)(F)F)cn2)c1O`, for which the viability (in general, a read-out of living cells in per cent, often relative to untreated cells) is 96.6%.

For the compound `CCOc1cc(/C=N/NC(=O)CCCC(=O)NC2CCCCC2)ccc1O`, the “viability” value was 103%.

For the compound `COc1cc(/C=C/C(=O)OCC(=O)N2CCN(S(=O)(=O)c3ccc(C)cc3C)CC2)ccc1O`, the “viability” value was 87.1%.

In the case of `CCN(CC)CCC(=O)N1C/C(=C/c2ccccc2)C(=O)/C(=C\c2ccccc2)C1`, the “viability” value was 87.1%.

Turning to `CCOc1cc(/C=C2\CN(CC)C/C(=C\c3ccc(O)c(OCC)c3)C2=O)ccc1O`, the “viability” value is 83.4%.

On to `CC(C)c1ccc(CNc2ccc(N3CCOCC3)cc2)cc1`, for which the “viability” value was 91.4%.

Regarding `CC1CCN(S(=O)(=O)c2ccc3c(c2)C(Cl)(Cl)C(=O)N3)CC1`, the “viability” value is 94%.

Take `CCOc1cc(/C=C2\CN(C)C/C(=C\c3ccc(O)c(OCC)c3)C2=O)ccc1O`: the “viability” value was 99%.

On to `CCOc1cc(CNc2ccc3[nH]c(=O)[nH]c3c2)ccc1OCC(=O)NC(C)(C)C`, for which the “viability” value is 103%.

On to `O=C1CSC(=Nc2ccc(O)cc2)N1`, for which the “viability” value was 119%.

As to `CCN(CC)S(=O)(=O)c1cccc(-c2n[nH]c(=S)n2/N=C/c2ccc(C(=O)OC)cc2)c1`, the “viability” value is 90.5%.

Consider `c1cc2c(cc1NC1CCCCCC1)OCO2`, for which the “viability” value is 109%.

With `CC(=O)N1CCC(=NNC(=O)c2cc3ccccc3cc2O)CC1`, the “viability” value was 102%.

For the compound `C/C(=N\Nc1ccc([N+](=O)[O-])cc1)c1ccc(N)cc1`, the “viability” value was 93.4%.

For the compound `COc1cccc(NC2=C(C#N)C(=O)NC(c3cccc(OC)c3O)S2)c1` (centres undefined), the “viability” value was 99.7%.

As to `COc1ccc(NCc2cc(=O)[nH]c3ccccc23)cc1`, the “viability” value was 98.2%.

With `Cn1c(=O)c2ccccc2n2c(=S)[nH]nc12`, the “viability” value is 87.6%.

`CC(OC(=O)CCN=C1NS(=O)(=O)c2ccccc21)C(=O)Nc1ccc(N(C)C)cc1` (centres undefined): the “viability” value is 106%.

`CCNC(=S)Nc1cc2oc3ccccc3c2cc1OC`: the “viability” value is 87.5%.

In the case of `COc1cc2c(cc1NC(=S)Nc1cccc3ccccc13)oc1ccccc12`, the “viability” value was 95.5%.

As for `CC(=O)Nc1ccc(N=Nc2ccc(O)cc2)cc1`, the “viability” value is 111%.

Regarding `CCN(C=NC1=NN(c2cccc(C(F)(F)F)c2)CC1)CC`, the “viability” value was 94.5%.

For the compound `O=C(Cn1sc2ccccc2c1=O)Nc1ccccc1`, the “viability” value was 94.5%.

Regarding `COc1ccc(N2CCN(c3ncccn3)CC2)cc1`, the “viability” value is 103%.

For the compound `O=C(Cn1sc2ccccc2c1=O)Nc1ccc(F)cc1`, the “viability” value is 91.6%.

As for `Cc1ccc(-n2sc3ccccc3c2=O)cc1`, the “viability” value is 82.2%.

On to `S=C(NCc1ccco1)NCc1ccco1`, for which the “viability” value is 108%.

On to `COc1cc(CN2CCC(C(=O)N3CCCC(C)C3)CC2)cc(Br)c1O` (centres undefined), for which the “viability” value is 97%.

`O=C(NC(=S)Nc1ccc(O)cc1)C1CCCC1`: the “viability” value is 103%.

On to `COc1cc(/C=N/N=C2/SCC(=O)N2c2ccc(O)cc2)ccc1O`, for which the “viability” value is 115%.

With `CN(C)c1ccc(NC(=O)CCN2C(=O)c3cccc([N+](=O)[O-])c3C2=O)cc1`, the “viability” value is 102%.

With `COc1cccc(Nc2ccc(N3CCCCC3)cc2)c1OC`, the “viability” value was 86.7%.

`C=CCNC(=S)N1CCN(Cc2ccc3c(c2)OCO3)CC1`: the “viability” value is 98.5%.

On to `CCOc1ccc(C2NC(=O)C(C#N)=C(S)N2c2ccc(C)cc2)cc1OC` (centres undefined), for which the “viability” value is 98.6%.

Regarding `COc1ccc(NC(=O)Nc2ccc(N(C)C)cc2)cc1`, the “viability” value is 99.5%.

`CN(CCCCCCN(C)Cc1ccccc1O)Cc1ccccc1O`: the “viability” value was 98.8%.

In the case of `CCCc1c(C)[nH]c2ccc(C(=O)O)cc2c1=S`, the “viability” value was 107%.

Regarding `Nc1nc(Sc2ccc([N+](=O)[O-])c3nonc23)c2[nH]cnc2n1`, the “viability” value is 48.2%.

Consider `CCOC(=O)c1c(/N=C/C2=C(O)CCCC2=O)sc(C)c1C`, for which the “viability” value is 98.8%.

In the case of `O=C(O)c1cccc(-n2sc3ccccc3c2=O)c1`, the “viability” value was 88%.

Turning to `Clc1ccccc1-c1nc(/C=N/N2CCOCC2)c2ccccn12`, the “viability” value is 97.4%.

Turning to `O=C(CN1CCc2ccccc2C1)Nc1ccccc1C(F)(F)F`, the “viability” value was 97.3%.

For `O=C(N/N=C/c1ccc(O)cc1)c1csc2c1CCCC2`, the “viability” value was 97.4%.

For `Oc1ccc(-c2nccs2)cc1`, the “viability” value is 92.6%.

Take `CCN=c1scc(C)n1/N=C/c1cc(Br)c(O)c(OC)c1`: the “viability” value was 90.2%.

Turning to `Cc1cc(=O)[nH]c2c(N=Nc3ccc(O)cc3)c(N)nn12`, the “viability” value is 99.6%.

Consider `CC1(C)CC(=O)C2=C(C1)Nc1ccccc1S2`, for which the “viability” value was 106%.

In the case of `COc1cccc(/C=N/n2c(-c3n[nH]c4c3CCC4)n[nH]c2=S)c1O`, the “viability” value was 88.5%.

Consider `O=C1CCC(C2CCc3cc(O)ccc3C2)C1` (centres undefined), for which the “viability” value was 89%.

Take `CCOc1ccccc1CN1CCC(N2CCOCC2)CC1`: the “viability” value is 91.6%.

For `CC(C)CC(=O)N1CCN(Cc2cccc([N+](=O)[O-])c2)CC1`, the “viability” value was 85.5%.

For `CCOc1cc(/C=N/NC(=O)CCc2n[nH]c(=O)[nH]c2=O)ccc1O`, the “viability” value was 106%.

Turning to `COc1cc2cc(-c3ccc(O)cc3O)nc(C)c2cc1OC`, the “viability” value was 82.8%.

Turning to `S=c1[nH]nc(-c2cccnc2)n1/N=C/c1cccs1`, the “viability” value is 102%.

In the case of `COc1ccc(-c2cn[nH]c2-c2ccc(O)cc2O)cc1OC`, the “viability” value is 91.1%.

For `Oc1ccc(-c2csc(-c3cccnc3)n2)cc1O`, the “viability” value was 95.4%.

For the compound `COc1ccc(C2NC(=O)C(C#N)=C(S)N2c2ccc(C)cc2)cc1OC` (centres undefined), the “viability” value was 104%.

Turning to `N#CC1(Nc2ccc(-c3ccc(NC4(C#N)CCCC4)cc3)cc2)CCCC1`, the “viability” value was 110%.

For the compound `Nc1ccc(N2CCCCC2)c(Cl)c1`, the “viability” value was 98%.

On to `Cc1cccc(NC2=C(C#N)C(=O)NC3(CCCC3)S2)c1`, for which the “viability” value was 98.8%.

`CCOc1cc(/C=C2/N=C(C)C(C(=O)OC)=C2O)ccc1O`: the “viability” value is 100%.

On to `COC(=O)C1=C(C)N(CC2CCCO2)C(=O)/C1=C\c1ccc(O)cc1` (centres undefined), for which the “viability” value was 102%.

Consider `COc1cc(-c2nc3ccccn3c2/N=C/c2cc(OC)c(O)cc2Cl)ccc1O`, for which the “viability” value is 89.2%.

As to `COc1cc(-c2nc3cnccn3c2Nc2c(C)cccc2C)ccc1O`, the “viability” value is 97.4%.

For the compound `Cc1ccccc1CN(C)CCc1ccccn1`, the “viability” value was 99.2%.

Turning to `Cc1nc(S/C(=C\c2ccc(-c3ccc(C(=O)O)c(Cl)c3)o2)C(=O)O)n[nH]1`, the “viability” value was 105%.

In the case of `Oc1ccc(N=Nc2ccccc2)cc1`, the “viability” value is 98%.

As for `O=C1c2ccccc2C(=O)C1c1ccc(O)cc1`, the “viability” value was 97.7%.

As for `Cc1ccc(S(=O)(=O)/N=S(/c2ccccc2)C(C)C)cc1` (centres undefined), the “viability” value is 88%.

Take `Cc1ccc(S(=O)(=O)Nc2ccc(N(C)C)cc2)cc1`: the “viability” value is 92.1%.

Turning to `COc1cc2c(cc1OC)C(c1cc(Br)c(OC)c(OC)c1)CC(=O)N2` (centres undefined), the “viability” value is 99%.

`CN(C)c1ccc(NC(=O)c2cccc(N3C(=O)C4C5C=CC(C5)C4C3=O)c2)cc1` (centres undefined): the “viability” value is 105%.

Consider `CC(C(=O)NC(=O)NC1CCCCC1)N1CCN(c2ccc(O)cc2)CC1` (centres undefined), for which the “viability” value was 101%.

`COc1ccc(N[C@@H]2CCN3C(=O)c4ccccc4[C@@H]3C[C@H]2O)cc1`: the “viability” value is 105%.
